Measurements: PubChem BioAssay (Tox21)
Results filed as inconclusive are left out. Unmarked numbers belong to inactive results. Calls of active or inactive are those of the source. The call rests on the fitted dose curve; in most records, active means well fitted activation curve with a large enough effect in the repeat runs; inconclusive means weak or mixed curves; inactive means no such curve, though single readings can be large or run the other way.

Assay: qHTS assay for small molecules that induce genotoxicity in human embryonic kidney cells expressing luciferase-tagged ATAD5 (AID 651632); further: nearly all actives have a fitted effect of over 15% in size
Details: HEK293T ATAD5-luciferase induction, 16 h; series mostly up to 83.3 µM; activation: at the top concentration
Source text: U.S. Tox21 Program National Center for Advancing Translational Sciences [NCATS] NIH Chemical Genomics Center [NCGC] U.S. Environmental Protection Agency [EPA] National Institutes of Environmental Health Sciences [NIEHS] National Toxicology Program [NTP] U.S. Food and Drug Administration [FDA] Tox21 Assay Overview: As cancer cells divide rapidly and during every cell division they need to duplicate their genome by DNA replication. The failure to do so results in the cancer cell death. Based on this concept, many chemotherapeutic agents were developed but have limitations such as low efficacy and severe side effects etc. A new cell based assay was developed to find the compounds that effectively block DNA replication either by directly damaging DNA or by inhibiting other cellular mechanisms. Enhanced Level of Genome Instability Gene 1 (ELG1; human ATAD5) protein levels increase in response to various types of DNA damage. Using a luciferase reporter-gene tagged with ATAD5, a cell-based assay [developed by Kyungjae Myung, NHGRI, NIH] was used to measure the induction of ATAD5 in human embryonic kidney cells (HEK293T). So, increase in luciferase activity can be used to identify the compounds that cause genetic stress.
Tox21 Assay Protocol Summary: For genotoxicity screening, 2,000 cells in 5 uL/well were dispensed into white, solid-bottom 1536-well plates using a Multidrop Combi (Thermo Scientific) dispenser. Following transfer of 23 nL compound or DMSO vehicle by a pin tool, the plates were incubated 16 hr at 37C and 5% CO2. 5 ul Amplite (AAT Bioquest, Inc.) was then added to each plate and following 30 min incubation at room temperature, luciferase activity was quantified on a ViewLux CCD-based plate reader.
On the % scale 0 is the no-effect control and ±100 the full control effect; potency means the concentration at half of the fitted maximal effect.

| Compound | activation | Potency |
| --- | --- | --- |
| CC(=O)OC1C2(C)CCC(C2)C1(C)C (stereo not given) | 2.13% |  |
| CN(CC1(C)CCCO1)S(=O)(=O)c1ccc(Cl)c(S(N)(=O)=O)c1 (stereo not given) | 2.53% |  |
| NCCCN1CCN(CCCN)CC1 | 1.78% |  |
| NC/C=C/C(=O)O | -2.86% |  |
| OCc1ccccc1O | 3.66% |  |
| Cc1nnc(SCC2=C(C(=O)O)N3C(=O)[C@@H](NC(=O)Cn4cnnn4)[C@H]3SC2)s1 | 2.98% |  |
| CCOC(=O)c1ccccc1O |  | inactive |
| OC[C@H]1O[C@@H](O[C@H]2[C@H](O)[C@@H](O)[C@H](O)O[C@@H]2CO)[C@H](O)[C@@H](O)[C@H]1O | 3.15% |  |
| O=C(O)CN(CCN(CC(=O)O)CC(=O)O)CCN(CC(=O)O)CC(=O)O |  | 26.6 µM (active) |
| CC1(O)CSC(C)(O)CS1 (stereo not given) | 4.78% |  |
| FC(F)(F)C(Cl)(Cl)Cl | 1.98% |  |
| CC(C)=CCC[C@](C)(O)[C@@H]1CC=C(C)CC1 | -3.65% |  |
| CCc1nnc(NS(=O)(=O)c2ccc(N)cc2)s1 | -1.92% |  |
| OCC(CBr)(CBr)CBr | -1.58% |  |
| Cc1nc(-c2ccccn2)ncc1C(=O)Nn1cc(C)c2cc(F)ccc21 | -7.48% |  |
| N#Cc1ccc(C(c2ccc(C#N)cc2)n2cncn2)cc1 |  | inactive |
| COC(=O)c1ccc(OC)cc1 | 1.63% |  |
| O=C1CCN(c2ccccc2)N1 | 6.02% [at 95.3 µM] |  |
| COc1ccc(S(=O)(=O)Nc2nnc(CC(C)C)s2)cc1 |  | inactive |
| C1CSCCS1 | 0.51% |  |

| Compound | activation | Potency |
| --- | --- | --- |
| CC(=O)N(CC(O)CN(C(C)=O)c1c(I)c(C(=O)NCC(O)CO)c(I)c(C(=O)NCC(O)CO)c1I)c1c(I)c(C(=O)NCC(O)CO)c(I)c(C(=O)NCC(O)CO)c1I (stereo not given) | -1.06% [at 39.1 µM] |  |
| CC(C)(C)c1ccc(OC(=O)c2ccccc2O)cc1 |  | 21.7 µM (active) |
| c1ccc(CN(CC2=NCCN2)c2ccccc2)cc1 | 3.29% |  |
| O=S(=O)(O)C(F)(F)F | -3.07% |  |
| Nc1ccc(Oc2ccc(N)c(N)c2)cc1 |  | 30.6 µM (active) |
| CCOc1ccccc1N | 0.938% |  |
| CC(C)C[C@H](NC(=O)OCC1c2ccccc2-c2ccccc21)C(=O)O |  | 12.2 µM (active) |
| CCN(CC)CC1CCCCN1CC(=O)N1c2ccccc2C(=O)Nc2cccnc21 (stereo not given) | 2.84% |  |
| O=C(C(Cl)Cl)N1CCOC12CCCCC2 | -3.44% |  |
| O=C(O)[C@@H](O)[C@H](O)[C@H](O)[C@@H](O)C(=O)O | 2.05% |  |
| C=CCCC=C | 2.41% [at 95.3 µM] |  |
| O=C1CCC(C2CCCCC2)CC1 | -1.05% |  |
| Cc1ccc([N+](=O)[O-])cc1Cl | -0.659% [at 95.3 µM] |  |
| CC(=O)Oc1cc(C(C)C)c(OCCN(C)C)cc1C | -1.67% [at 39.1 µM] |  |
| CCCCC(CC)COC(=O)COc1cc(Cl)c(Cl)cc1Cl (stereo not given) | 2.15% |  |
| CCCNC(C)C(=O)Nc1c(C)csc1C(=O)OC (stereo not given) | 2.55% [at 39.1 µM] |  |
| CCN(CC)CCNC(=O)COc1ccc(Cl)cc1 | 2.75% |  |
| NS(=O)(=O)c1cc(-c2nn[nH]n2)c(NCc2cccs2)cc1Cl | -4.62% |  |
| CC(CNC1CCCCC1)OC(=O)c1ccccc1 (stereo not given) | -1.07% [at 39.1 µM] |  |
| O=C(O)[C@@H]1CSCN1 | -2.67% |  |
